# Tests used:
# Experiment in all cases: DAPPL (digital affinity profiling via proximity ligation, sequencing); 10 mM Tris-HCl pH 7.5, 50 mM NaCl, 1 mM DTT, 4% glycerol, room temperature, 30 min; GST-TFs on glutathione beads, 16-mer random dsDNA library, 0.1% formaldehyde crosslink after washing; high values mean tight binding
# FEV = target: T1, FEV (Homo sapiens, UniProt Q99581 1-238); conditions: protein: recombinant; tags: N-terminal GST; dsDNA, one strand shown
# T1 sequence: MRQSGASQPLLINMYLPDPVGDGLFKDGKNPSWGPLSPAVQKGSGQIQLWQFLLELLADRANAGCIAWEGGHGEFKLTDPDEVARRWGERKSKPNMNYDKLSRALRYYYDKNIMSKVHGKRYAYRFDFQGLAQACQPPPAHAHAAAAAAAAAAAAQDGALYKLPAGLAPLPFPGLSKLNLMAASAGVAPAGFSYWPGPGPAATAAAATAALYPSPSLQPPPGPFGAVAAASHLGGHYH
# Method in brief: (§1)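 Yeast served to express human transcription factors as GST fusions, which were then captured on glutathione beads and labelled with DNA barcodes. Pooled with a tag-only sample, they were incubated with 200 nmole of a 16-mer random double-stranded DNA library for 30 min at room temperature in Tris/NaCl/DTT/glycerol buffer, washed, crosslinked with 0.1% formaldehyde, ligated by proximity, amplified by PCR and sequenced. Dividing each hexamer's read frequency for a factor by its frequency for the tag-only sample gives the binding signal.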
# ETV5 = ETV5 (Homo sapiens, UniProt P41161 1-510); conditions: protein: recombinant; tags: N-terminal GST; dsDNA, one strand shown
# ETV5, sequence (P41161 whole entry): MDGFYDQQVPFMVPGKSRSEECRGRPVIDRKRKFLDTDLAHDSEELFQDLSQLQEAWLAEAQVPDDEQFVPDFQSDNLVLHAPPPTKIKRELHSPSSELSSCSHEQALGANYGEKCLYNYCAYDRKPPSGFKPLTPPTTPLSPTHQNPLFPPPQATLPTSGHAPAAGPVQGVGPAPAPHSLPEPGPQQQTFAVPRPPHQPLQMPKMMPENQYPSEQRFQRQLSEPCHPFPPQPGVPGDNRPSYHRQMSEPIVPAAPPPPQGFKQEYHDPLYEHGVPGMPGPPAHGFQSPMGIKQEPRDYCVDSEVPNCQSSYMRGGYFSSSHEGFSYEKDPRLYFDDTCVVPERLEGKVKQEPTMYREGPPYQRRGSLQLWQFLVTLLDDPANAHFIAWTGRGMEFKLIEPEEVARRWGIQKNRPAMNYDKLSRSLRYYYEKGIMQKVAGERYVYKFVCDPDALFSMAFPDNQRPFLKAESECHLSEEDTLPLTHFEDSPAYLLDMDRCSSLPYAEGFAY
# Method in brief: as §1
# HSF1 = HSF1 (Homo sapiens, UniProt Q00613 1-529); conditions: protein: recombinant; tags: N-terminal GST; chain copies: 3; dsDNA, one strand shown
# HSF1, sequence (Q00613 whole entry): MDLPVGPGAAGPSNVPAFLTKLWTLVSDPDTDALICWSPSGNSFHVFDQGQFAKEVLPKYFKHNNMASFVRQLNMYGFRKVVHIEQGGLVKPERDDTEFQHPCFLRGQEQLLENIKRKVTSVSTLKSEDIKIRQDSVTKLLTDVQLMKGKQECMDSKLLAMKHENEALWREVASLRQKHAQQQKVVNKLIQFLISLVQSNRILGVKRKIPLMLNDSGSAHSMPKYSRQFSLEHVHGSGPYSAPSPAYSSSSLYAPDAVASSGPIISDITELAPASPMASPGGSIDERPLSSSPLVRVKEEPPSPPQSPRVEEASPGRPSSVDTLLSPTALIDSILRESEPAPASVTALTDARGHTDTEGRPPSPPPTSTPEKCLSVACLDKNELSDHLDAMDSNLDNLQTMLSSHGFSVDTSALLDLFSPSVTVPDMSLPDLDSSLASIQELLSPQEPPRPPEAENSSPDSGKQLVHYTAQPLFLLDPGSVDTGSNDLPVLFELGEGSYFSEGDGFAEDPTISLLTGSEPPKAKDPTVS
# Method in brief: as §1
# SPIC = target: T2, SPIC (Homo sapiens, UniProt Q8N5J4 1-248); conditions: protein: recombinant; tags: N-terminal GST; dsDNA, one strand shown
# T2 sequence: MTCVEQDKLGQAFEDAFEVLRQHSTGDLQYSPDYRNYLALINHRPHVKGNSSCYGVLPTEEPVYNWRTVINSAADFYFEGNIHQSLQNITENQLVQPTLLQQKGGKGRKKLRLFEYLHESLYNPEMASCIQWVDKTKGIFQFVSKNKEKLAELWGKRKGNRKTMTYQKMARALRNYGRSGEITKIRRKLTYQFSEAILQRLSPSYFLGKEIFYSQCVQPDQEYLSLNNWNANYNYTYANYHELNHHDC
# Method in brief: as §1
# ELF4 = ELF4 (Homo sapiens, UniProt Q99607 1-663); conditions: protein: recombinant; tags: N-terminal GST; dsDNA, one strand shown
# ELF4, sequence (Q99607 whole entry): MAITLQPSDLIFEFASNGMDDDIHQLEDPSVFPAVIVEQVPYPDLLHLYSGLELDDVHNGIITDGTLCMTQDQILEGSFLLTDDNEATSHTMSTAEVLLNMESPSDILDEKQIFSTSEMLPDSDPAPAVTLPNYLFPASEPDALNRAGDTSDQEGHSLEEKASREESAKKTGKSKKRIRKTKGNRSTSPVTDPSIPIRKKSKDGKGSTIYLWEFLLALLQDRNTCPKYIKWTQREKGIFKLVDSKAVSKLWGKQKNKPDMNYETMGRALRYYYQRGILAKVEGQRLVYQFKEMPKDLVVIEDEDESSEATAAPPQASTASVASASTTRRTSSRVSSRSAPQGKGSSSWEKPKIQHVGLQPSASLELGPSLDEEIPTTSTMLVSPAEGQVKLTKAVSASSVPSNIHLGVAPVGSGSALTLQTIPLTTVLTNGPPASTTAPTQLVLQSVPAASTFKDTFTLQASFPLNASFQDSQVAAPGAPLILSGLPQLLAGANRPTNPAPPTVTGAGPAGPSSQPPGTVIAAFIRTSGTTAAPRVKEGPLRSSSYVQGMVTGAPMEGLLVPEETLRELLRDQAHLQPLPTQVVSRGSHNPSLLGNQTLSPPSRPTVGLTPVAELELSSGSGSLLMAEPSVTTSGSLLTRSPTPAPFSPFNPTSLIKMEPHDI
# Method in brief: as §1
# ELK4 = target: T3, ELK4 (Homo sapiens, UniProt P28324-2 1-405); conditions: protein: recombinant; tags: N-terminal GST; dsDNA, one strand shown
# T3 sequence: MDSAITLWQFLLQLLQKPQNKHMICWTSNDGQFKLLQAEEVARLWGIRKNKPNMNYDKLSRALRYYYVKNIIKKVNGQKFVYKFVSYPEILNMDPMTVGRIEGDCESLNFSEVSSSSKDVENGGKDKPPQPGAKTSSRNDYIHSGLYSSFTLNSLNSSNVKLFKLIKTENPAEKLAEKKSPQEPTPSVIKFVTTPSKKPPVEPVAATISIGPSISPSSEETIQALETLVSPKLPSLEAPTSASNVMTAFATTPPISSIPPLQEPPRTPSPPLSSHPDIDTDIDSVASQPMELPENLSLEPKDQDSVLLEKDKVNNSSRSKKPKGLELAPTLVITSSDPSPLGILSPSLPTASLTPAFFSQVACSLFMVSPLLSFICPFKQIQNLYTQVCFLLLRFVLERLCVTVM
# Method in brief: as §1
# ETV2 = target: T4, ETV2 (Homo sapiens, UniProt O00321 1-342); conditions: protein: recombinant; tags: N-terminal GST; dsDNA, one strand shown
# T4 sequence: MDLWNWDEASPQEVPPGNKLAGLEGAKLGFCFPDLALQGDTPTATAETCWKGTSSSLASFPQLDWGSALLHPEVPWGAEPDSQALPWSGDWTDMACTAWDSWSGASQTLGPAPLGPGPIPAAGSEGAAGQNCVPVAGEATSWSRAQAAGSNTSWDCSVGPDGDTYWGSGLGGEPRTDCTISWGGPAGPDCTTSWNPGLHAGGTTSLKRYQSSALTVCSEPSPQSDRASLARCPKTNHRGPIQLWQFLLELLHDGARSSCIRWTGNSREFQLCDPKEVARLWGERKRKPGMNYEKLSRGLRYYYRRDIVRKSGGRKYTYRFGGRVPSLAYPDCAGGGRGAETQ
# Method in brief: as §1
# ELF3 = target: T5, ELF3 (Homo sapiens, UniProt P78545 1-371); conditions: protein: recombinant; tags: N-terminal GST; dsDNA, one strand shown
# T5 sequence: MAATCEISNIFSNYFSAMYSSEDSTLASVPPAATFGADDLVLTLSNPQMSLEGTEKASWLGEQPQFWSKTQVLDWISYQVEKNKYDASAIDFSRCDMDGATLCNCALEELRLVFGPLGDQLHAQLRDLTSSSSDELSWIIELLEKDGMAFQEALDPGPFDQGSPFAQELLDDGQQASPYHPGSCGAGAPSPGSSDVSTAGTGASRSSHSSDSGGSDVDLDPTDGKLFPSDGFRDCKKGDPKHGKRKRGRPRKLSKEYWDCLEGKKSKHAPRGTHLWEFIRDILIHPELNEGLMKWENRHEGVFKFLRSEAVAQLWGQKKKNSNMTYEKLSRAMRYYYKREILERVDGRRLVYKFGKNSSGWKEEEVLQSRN
# Method in brief: as §1
# CRX = CRX (Homo sapiens, UniProt O43186 1-299); conditions: protein: recombinant; tags: N-terminal GST; dsDNA, one strand shown
# CRX, sequence (O43186 whole entry): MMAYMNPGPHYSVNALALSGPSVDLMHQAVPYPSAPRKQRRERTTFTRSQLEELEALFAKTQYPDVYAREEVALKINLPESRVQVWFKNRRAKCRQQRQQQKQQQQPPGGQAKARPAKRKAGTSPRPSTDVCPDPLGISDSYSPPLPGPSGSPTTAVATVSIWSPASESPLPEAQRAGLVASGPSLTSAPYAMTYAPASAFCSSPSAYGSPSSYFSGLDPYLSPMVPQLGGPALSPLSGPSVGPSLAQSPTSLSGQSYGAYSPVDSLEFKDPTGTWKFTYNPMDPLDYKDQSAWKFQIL
# Method in brief: as §1
# ETV1 = ETV1 (Homo sapiens, UniProt P50549 1-477); conditions: protein: recombinant; tags: N-terminal GST; dsDNA, one strand shown
# ETV1, sequence (P50549 whole entry): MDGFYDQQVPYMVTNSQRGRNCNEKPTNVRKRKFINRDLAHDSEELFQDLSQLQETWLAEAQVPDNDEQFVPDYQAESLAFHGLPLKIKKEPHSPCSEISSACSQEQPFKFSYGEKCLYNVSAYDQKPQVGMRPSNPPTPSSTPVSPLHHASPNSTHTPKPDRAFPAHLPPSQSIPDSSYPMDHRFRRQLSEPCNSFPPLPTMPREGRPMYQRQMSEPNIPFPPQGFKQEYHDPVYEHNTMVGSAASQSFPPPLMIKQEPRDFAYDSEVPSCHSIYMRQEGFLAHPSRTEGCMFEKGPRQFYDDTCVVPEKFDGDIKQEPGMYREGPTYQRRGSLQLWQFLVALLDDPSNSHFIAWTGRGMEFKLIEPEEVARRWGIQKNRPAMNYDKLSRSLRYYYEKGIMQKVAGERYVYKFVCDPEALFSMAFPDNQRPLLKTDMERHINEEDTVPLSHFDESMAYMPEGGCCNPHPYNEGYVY
# Method in brief: as §1
sequence,measurement,setting,value
GATGAC,binding signal,FEV,"1.47 fold enrichment (6-mer frequency, TF over GST control)"
same,binding signal,ETV5,"1.49 fold enrichment (6-mer frequency, TF over GST control)"
same,binding signal,HSF1,"1.27 fold enrichment (6-mer frequency, TF over GST control)"
same,binding signal,SPIC,"1.15 fold enrichment (6-mer frequency, TF over GST control)"
same,binding signal,ELF4,"1.56 fold enrichment (6-mer frequency, TF over GST control)"
same,binding signal,ELK4,"1.42 fold enrichment (6-mer frequency, TF over GST control)"
same,binding signal,ETV2,"1.35 fold enrichment (6-mer frequency, TF over GST control)"
same,binding signal,ELF3,"1.48 fold enrichment (6-mer frequency, TF over GST control)"
same,binding signal,CRX,"1.26 fold enrichment (6-mer frequency, TF over GST control)"
same,binding signal,ETV1,"1.55 fold enrichment (6-mer frequency, TF over GST control)"

# From PMC7862700, “An all-to-all approach to the identification of sequence-specific readers for epigenetic DNA modifications on cytosine”
